Results filed as inconclusive are left out. Where a call stands in place of a potency, no number is given. Activity calls are given as the source filed them. Calls follow the shape of the dose curve; as a rule, active = well fitted cell-killing curve with a large enough effect; inconclusive = small, poorly fitted or top-dose-only effect, or effect the other way; inactive = flat fitted curve, though single readings scatter.
Legend:
Assay in all cases: Primary qHTS to identify gynecologic anti-cancer compounds using libraries of approved drugs and bioactive compounds (AID 1345084); also: nearly all actives have a fitted effect of over 55% in size
Details in all cases: Gynecologic cancer cell panel viability, ATPlite luminescence, 48 h; series mostly up to 57.5 µM
SKOV3 = test system: SKOV3
Procedure, shortened: (§1)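 Luminescence from the ATPlite ATP-monitoring reagent indicates viable cell number; lower signal means cytotoxicity. Cells received compound 16 h after seeding and were exposed for 48 h across five concentrations.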

Tov-21-G = test system: Tov-21-G
Procedure, shortened: as §1

Tov112D = test system: Tov112D
Procedure, shortened: as §1
Potency is read from the fitted curve at half-maximal effect.

SMILES	Potency (SKOV3)	Potency (Tov-21-G)	Potency (Tov112D)
COC(=O)c1cc2c(C(F)(F)F)cc(-c3ccccc3)cc2n1O	inactive	inactive	inactive
CC(C)(C)NC(=O)[C@H]1CC[C@H]2[C@@H]3CC[C@H]4NC(=O)CC[C@]4(C)[C@H]3CC[C@]12C	inactive	inactive	inactive
CCc1ccccc1OC[C@@H](O)CN[C@H]1CCCc2ccccc21	inactive	inactive	inactive
O=C(NCCCc1ccccc1)C1CCC(CNS(=O)(=O)c2cccc3nsnc23)CC1 (stereo unspecified)	inactive	inactive	inactive
Cc1cccc(-c2[nH]ncc2-c2ccc(F)c(-c3cnn(CCO)c3)c2)n1	inactive	inactive	inactive
CCC(CC)Nc1nc(C)c(-c2ccc(OC(F)(F)F)cc2OC)nc1OC	inactive	inactive	inactive
CC(=O)c1ccc2c(c1)[C@H](NC(=O)c1ccc(F)c(Cl)c1)[C@H](O)C(C)(C)O2	inactive	inactive	inactive
COc1ccc(Sc2ccc(NC(=O)c3ccccc3Cl)cc2C#N)cc1	inactive	inactive	inactive
CCN(CC)C(=O)C(c1ccccc1)N1CCN(c2ccc(NC(=O)c3ccccc3-c3cccnc3)cc2F)CC1 (stereo unspecified)	inactive	inactive	inactive
COc1ccc(N(C(=O)Nc2c(C)cccc2C)c2cc(Nc3ccc(N4CCN(C)CC4)cc3)ncn2)c(OC)c1	25.1 µM (active)	12.6 µM (active)	inactive
CNC(=O)[C@@H](c1ccccc1)N1CCc2cc(OC)c(OC)cc2[C@@H]1CCc1ccc(C(F)(F)F)cc1	inactive	inactive	inactive
CC(=O)C1(C)CCC2C3C=C(C)C4=CC(=O)CCC4(C)C3CCC21C (stereo unspecified)	inactive	inactive	inactive
